{"source": "paper PMC7862700", "about": "“An all-to-all approach to the identification of sequence-specific readers for epigenetic DNA modifications on cytosine”", "assay_in_all_cases": "DAPPL (digital affinity profiling via proximity ligation, sequencing); 10 mM Tris-HCl pH 7.5, 50 mM NaCl, 1 mM DTT, 4% glycerol, room temperature, 30 min; GST-TFs on glutathione beads, 16-mer random dsDNA library, 0.1% formaldehyde crosslink after washing; high values mean tight binding", "conditions_in_all_cases": "protein: recombinant; tags: N-terminal GST; dsDNA, one strand shown", "key": {"ETV1": {"molecular_target": "ETV1 (Homo sapiens, UniProt P50549 1-477)", "sequence (P50549 whole entry, the tested form may be a part)": "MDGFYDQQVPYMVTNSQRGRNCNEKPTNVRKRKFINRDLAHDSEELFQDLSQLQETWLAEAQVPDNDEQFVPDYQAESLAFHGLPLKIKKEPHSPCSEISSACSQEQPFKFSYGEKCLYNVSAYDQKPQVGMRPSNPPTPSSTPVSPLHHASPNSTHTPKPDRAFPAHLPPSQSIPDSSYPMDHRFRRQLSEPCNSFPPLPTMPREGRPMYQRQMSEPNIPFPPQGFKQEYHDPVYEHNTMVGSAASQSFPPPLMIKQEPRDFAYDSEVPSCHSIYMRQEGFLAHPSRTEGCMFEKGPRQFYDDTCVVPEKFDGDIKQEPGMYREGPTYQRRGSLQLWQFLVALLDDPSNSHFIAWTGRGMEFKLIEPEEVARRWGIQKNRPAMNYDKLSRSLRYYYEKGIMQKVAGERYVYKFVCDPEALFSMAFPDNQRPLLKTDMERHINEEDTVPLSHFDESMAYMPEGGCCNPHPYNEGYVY", "in_short": "(§1)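 Binding signal is given per hexamer as its read frequency for a factor divided by its frequency in the tag-only sample. GST-fused human transcription factors were expressed in yeast, captured on glutathione beads, barcoded with DNA and pooled with that sample, then incubated with 200 nmole of a 16-mer random double-stranded DNA library in Tris/NaCl/DTT/glycerol buffer for 30 min at room temperature. The pools were then washed, crosslinked, proximity-ligated, amplified by PCR and sequenced on an Illumina NextSeq500.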"}, "ERF": {"molecular_target": "T1, ERF (Homo sapiens, UniProt P50548 1-548)", "T1 sequence": "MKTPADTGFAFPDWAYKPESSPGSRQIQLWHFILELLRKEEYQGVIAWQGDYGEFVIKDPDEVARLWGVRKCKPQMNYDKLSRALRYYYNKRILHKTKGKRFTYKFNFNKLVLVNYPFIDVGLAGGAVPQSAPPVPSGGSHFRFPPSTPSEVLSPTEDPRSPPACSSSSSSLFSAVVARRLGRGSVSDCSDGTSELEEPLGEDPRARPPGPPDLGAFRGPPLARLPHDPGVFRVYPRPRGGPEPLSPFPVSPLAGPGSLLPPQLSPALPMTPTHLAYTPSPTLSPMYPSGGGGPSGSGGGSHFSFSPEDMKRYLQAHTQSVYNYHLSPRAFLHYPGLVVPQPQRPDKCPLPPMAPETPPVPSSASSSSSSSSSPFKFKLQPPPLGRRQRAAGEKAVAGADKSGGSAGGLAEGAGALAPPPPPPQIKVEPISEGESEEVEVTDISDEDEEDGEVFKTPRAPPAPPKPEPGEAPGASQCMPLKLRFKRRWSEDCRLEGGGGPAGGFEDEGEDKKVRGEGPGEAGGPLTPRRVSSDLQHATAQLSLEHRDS", "in_short": "as §1"}, "ETV3L": {"molecular_target": "T2, ETV3L (Homo sapiens, UniProt Q6ZN32 1-361)", "T2 sequence": "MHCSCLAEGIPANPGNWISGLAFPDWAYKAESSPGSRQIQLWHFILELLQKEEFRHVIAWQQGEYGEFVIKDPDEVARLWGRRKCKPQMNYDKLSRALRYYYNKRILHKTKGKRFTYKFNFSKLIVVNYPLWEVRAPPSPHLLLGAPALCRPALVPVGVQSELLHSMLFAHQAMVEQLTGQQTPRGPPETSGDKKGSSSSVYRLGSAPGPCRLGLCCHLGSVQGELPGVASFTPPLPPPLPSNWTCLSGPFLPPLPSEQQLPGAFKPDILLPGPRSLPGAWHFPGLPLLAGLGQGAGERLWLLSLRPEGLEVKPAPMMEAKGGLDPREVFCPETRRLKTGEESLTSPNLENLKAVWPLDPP", "in_short": "as §1"}, "ETS2": {"molecular_target": "T3, ETS2 (Homo sapiens, UniProt P15036 1-469)", "T3 sequence": "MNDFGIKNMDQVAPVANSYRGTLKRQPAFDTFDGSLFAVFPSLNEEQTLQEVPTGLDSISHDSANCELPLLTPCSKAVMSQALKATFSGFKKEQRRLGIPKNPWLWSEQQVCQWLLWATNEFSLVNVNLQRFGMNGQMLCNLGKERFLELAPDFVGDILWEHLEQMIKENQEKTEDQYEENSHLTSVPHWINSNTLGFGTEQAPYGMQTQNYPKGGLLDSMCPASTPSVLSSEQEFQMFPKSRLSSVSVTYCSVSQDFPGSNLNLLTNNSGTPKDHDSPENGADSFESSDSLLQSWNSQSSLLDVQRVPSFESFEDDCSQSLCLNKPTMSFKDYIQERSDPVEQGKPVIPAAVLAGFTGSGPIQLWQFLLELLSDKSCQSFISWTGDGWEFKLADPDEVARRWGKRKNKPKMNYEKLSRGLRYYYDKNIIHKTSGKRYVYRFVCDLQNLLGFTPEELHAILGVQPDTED", "in_short": "as §1"}, "SPDEF": {"molecular_target": "T4, SPDEF (Homo sapiens, UniProt O95238 1-335)", "T4 sequence": "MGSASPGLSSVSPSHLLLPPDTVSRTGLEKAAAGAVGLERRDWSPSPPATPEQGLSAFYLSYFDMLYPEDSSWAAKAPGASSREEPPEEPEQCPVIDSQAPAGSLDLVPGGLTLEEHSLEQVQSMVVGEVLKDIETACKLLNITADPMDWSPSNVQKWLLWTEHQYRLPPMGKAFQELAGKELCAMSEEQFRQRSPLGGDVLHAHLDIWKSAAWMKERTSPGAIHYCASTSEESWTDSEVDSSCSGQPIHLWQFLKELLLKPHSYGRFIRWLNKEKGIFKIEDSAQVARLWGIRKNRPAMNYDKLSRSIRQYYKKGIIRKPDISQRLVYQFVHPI", "in_short": "as §1"}, "ETV7": {"molecular_target": "T5, ETV7 (Homo sapiens, UniProt Q9Y603 1-341)", "T5 sequence": "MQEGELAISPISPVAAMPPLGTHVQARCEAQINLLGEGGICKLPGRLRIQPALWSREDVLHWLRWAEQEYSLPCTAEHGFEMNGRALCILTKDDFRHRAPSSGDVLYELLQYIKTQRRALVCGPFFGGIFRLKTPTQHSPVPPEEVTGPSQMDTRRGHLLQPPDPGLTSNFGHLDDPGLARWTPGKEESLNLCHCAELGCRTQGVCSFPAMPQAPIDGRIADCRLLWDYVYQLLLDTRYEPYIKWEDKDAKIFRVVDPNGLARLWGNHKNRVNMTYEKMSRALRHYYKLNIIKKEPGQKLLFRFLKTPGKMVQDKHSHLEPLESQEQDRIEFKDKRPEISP", "in_short": "as §1"}, "ELF5": {"molecular_target": "T6, ELF5 (Homo sapiens, UniProt Q9UKW6-2 1-255)", "T6 sequence": "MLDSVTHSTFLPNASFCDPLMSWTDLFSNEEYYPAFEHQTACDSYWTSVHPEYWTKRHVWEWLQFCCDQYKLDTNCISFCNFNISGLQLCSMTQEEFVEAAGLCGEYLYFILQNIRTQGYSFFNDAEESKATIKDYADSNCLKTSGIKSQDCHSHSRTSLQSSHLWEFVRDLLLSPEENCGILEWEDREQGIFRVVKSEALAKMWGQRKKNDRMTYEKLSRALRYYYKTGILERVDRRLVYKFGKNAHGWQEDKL", "in_short": "as §1"}, "ETV3": {"molecular_target": "T7, ETV3 (Homo sapiens, UniProt P41162-2 1-143)", "T7 sequence": "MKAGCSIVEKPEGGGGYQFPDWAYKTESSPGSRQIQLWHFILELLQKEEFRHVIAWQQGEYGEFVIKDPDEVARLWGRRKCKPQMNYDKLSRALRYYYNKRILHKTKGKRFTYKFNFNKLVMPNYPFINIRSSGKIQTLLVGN", "in_short": "as §1"}, "ETV6": {"molecular_target": "ETV6 (Homo sapiens, UniProt P41212 1-452)", "sequence (P41212 whole entry)": "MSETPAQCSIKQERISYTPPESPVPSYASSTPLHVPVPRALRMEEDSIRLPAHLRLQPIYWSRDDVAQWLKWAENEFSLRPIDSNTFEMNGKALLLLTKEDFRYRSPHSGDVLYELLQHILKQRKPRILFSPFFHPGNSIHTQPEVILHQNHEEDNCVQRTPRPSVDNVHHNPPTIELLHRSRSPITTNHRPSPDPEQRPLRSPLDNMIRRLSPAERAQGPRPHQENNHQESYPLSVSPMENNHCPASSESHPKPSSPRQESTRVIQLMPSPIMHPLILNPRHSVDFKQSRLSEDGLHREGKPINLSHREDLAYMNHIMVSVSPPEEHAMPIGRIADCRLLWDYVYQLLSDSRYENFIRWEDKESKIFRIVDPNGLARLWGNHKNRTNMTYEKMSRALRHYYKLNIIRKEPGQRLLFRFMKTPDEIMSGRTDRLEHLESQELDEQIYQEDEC", "in_short": "as §1"}}}
{"sequence": "ATTCTT", "values": [{"measurement": "binding signal", "setting": "ETV1", "value": "1.56 fold enrichment (6-mer frequency, TF over GST control)"}, {"measurement": "binding signal", "setting": "ERF", "value": "1.3 fold enrichment (6-mer frequency, TF over GST control)"}, {"measurement": "binding signal", "setting": "ETV3L", "value": "1.46 fold enrichment (6-mer frequency, TF over GST control)"}, {"measurement": "binding signal", "setting": "ETS2", "value": "1.41 fold enrichment (6-mer frequency, TF over GST control)"}, {"measurement": "binding signal", "setting": "SPDEF", "value": "1.34 fold enrichment (6-mer frequency, TF over GST control)"}, {"measurement": "binding signal", "setting": "ETV7", "value": "1.54 fold enrichment (6-mer frequency, TF over GST control)"}, {"measurement": "binding signal", "setting": "ELF5", "value": "1.4 fold enrichment (6-mer frequency, TF over GST control)"}, {"measurement": "binding signal", "setting": "ETV3", "value": "1.48 fold enrichment (6-mer frequency, TF over GST control)"}, {"measurement": "binding signal", "setting": "ETV6", "value": "1.46 fold enrichment (6-mer frequency, TF over GST control)"}]}
